# Tb PYK inh: qHTS of Trypanosoma Brucei Inhibitors. pyruvate kinase (Trypanosoma brucei), Q57TT1. TbPYK enzyme, Kinase-Glo Plus ATP luminescence, 45 min. Potency, µM (titrated, usually from 76.8 µM), for the others: at the top dose activity, negative = inhibition, actives largely listed as inhibitors. 410,000 compounds, 0.12% hits. AID 624173, 2012; also: potency is read from the fitted curve at half-maximal effect; % is scaled to controls: 0 for no effect and ±100 for the full control effect; nearly all actives have a fitted effect of over 50% in size
#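 Activity of T. brucei pyruvate kinase was followed by Kinase-Glo Plus luminescence after the enzyme reacted 45 min at room temperature with 130 uM ADP (final) and substrate. Test compounds were added before ADP at multiple concentrations.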
# RE007 growth inh: qHTS Assay for Inhibitors of the HIV-1 protein Vpr. AID 651644, 2012. S. pombe RE007 Vpr strain, BacTiter-Glo ATP luminescence, 24 h. Potency, µM (highest dose often 92.2 µM), for the others: at the highest dose activity change, negative = less growth, most hits filed as inhibitors. 360,000 compounds, 0.21% hits; active = well fitted falling curve with a large enough effect; inconclusive = small, poorly fitted or top-dose-only effect; inactive = no such curve, though single readings can be large or run the other way; also: potency is read from the fitted curve at half-maximal effect; % is scaled to controls: 0 for no effect and ±100 for the full control effect; nearly all actives have a fitted effect of over 50% in size
#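 Fission yeast RE007 carrying one integrated HIV-1 vpr copy, seeded at OD 0.01 in PMG+AL medium with 23 nL pinned compound. Grown 24 h at 30 degrees; viability read by BacTiter-Glo luminescence after 5 min.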
# FBPA Giardia inh: qHTS Assay for Inhibitors of Fructose-1,6-bisphosphate Aldolase from Giardia Lamblia; 290,000 compounds, 0.71% hits; Potency, µM (doses to about 59.6 µM), for the others: at the top dose activity, negative = inhibition, most hits filed as inhibitors; purified Giardia FBPA; also: potency is read from the fitted curve at half-maximal effect; % is scaled to controls: 0 for no effect and ±100 for the full control effect; nearly all actives have a fitted effect of over 55% in size
#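 40 nM FBPA preincubated 10 min at RT with compound (up to 57.5 uM final), then substrate plus GAPDH/TPI/NAD/arsenate coupling and diaphorase/resazurin added. Fluorescence read after 20 min at RT, 525/598 nm.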
# CHX counter: Cycloheximide Counterscreen for Small Molecule Inhibitors of Shiga Toxin | max response, % | cell reporter, cycloheximide protein synthesis inhibition counterscreen | 300,000 compounds, 12% hits; in the data active = max response mostly above about 13%, no sharp cut-off; inactive = mostly below about 14%; also: read at 38.3 µM for the half of the compounds with a filed dose; 0% is about no effect
# Shiga toxin inh: A qHTS for Small Molecule Inhibitors of Shiga Toxin; Vero cells, Shiga toxin protein synthesis inhibition reporter; inhibition, % at 38.7 µM; 290,000 compounds, 9.2% hits; in the data active = inhibition mostly above about 28%, no sharp cut-off; inactive = mostly below about 43%; also: 0% is about no effect
# LmPK inh: qHTS Assay for Inhibitors of Leishmania Mexicana Pyruvate Kinase (LmPK). purified LmPK, Kinase-Glo ATP luminescence, 1 h. Potency, µM (doses to about 57.5 µM), inactives show top-dose activity change, negative = inhibition, usual class: inhibitors. 290,000 compounds, 0.37% hits. Q27686; also: potency is read from the fitted curve at half-maximal effect; % is scaled to controls: 0 for no effect and ±100 for the full control effect
# Target sequence (Q27686 whole entry, looked up): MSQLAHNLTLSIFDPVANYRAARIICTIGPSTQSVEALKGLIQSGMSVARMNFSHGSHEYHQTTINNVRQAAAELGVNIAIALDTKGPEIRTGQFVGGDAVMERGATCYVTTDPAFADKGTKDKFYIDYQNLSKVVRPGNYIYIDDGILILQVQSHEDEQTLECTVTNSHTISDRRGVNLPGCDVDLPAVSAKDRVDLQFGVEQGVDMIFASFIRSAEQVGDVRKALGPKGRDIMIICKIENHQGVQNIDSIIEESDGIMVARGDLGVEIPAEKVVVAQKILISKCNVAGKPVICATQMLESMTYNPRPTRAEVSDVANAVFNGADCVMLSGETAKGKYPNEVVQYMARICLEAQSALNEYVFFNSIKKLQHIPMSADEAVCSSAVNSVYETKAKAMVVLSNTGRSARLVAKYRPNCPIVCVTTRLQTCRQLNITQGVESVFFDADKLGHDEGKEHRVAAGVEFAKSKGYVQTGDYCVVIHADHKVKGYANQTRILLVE
#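 ATP generated from ADP (0.1 mM) and PEP (0.5 mM) by 0.1 nM LmPK over 1 h at room temperature (pH 7.2 imidazole buffer) was detected by coupled luciferase luminescence. Values were normalized to uninhibited and no-enzyme wells.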
# * marks the source's active call; other numbers are inactive results; u = inconclusive; x = no result given; [ ] = remark or other dose. The sample as a whole holds a higher share of hits than the screen did. Unless noted, calls follow the shape of the dose curve; as a rule, active = well fitted curve in the direction sought with a large enough effect; inconclusive = small, poorly fitted or top-dose-only effect, or another doubt; inactive = no such curve, though single readings can be large; an effect the other way counts as inactive or inconclusive.
SMILES,Tb PYK inh,RE007 growth inh,FBPA Giardia inh,CHX counter,Shiga toxin inh,LmPK inh
CN(C)S(=O)(=O)c1ccc(C(=O)Nc2ccccn2)cc1,-5%,3%,14%,22*,57,-5%
Cc1ccc(C(=O)c2ccccc2C(=O)OCC(=O)NCCc2ccc(Cl)cc2Cl)cc1,4%,0%,-6%,1,-15,1%
O=C(NCc1ccccc1)c1ccc(CSc2ccccc2)o1,2%,-14%,-2%,8,14,6%
CCCOC(=O)c1ccc(NC(=O)C2C3CCC(C3)C2C(=O)O)cc1 (stereo unspecified),-2%,1%,8%,47*,20*,3%
COc1cc(/C=N/N(c2ccccc2)c2ccccc2)ccc1O,1%,u,0%,-3,-3,-1%
Cc1cc(NC(=O)c2cccc(Cl)c2)n[nH]1,0%,3%,x,x,x,x
COc1ccccc1/C=C/C(=O)Nc1cccc(C(C)=O)c1,-2%,25%,-21%,45*,65*,-1%
O=C(Nc1cc2c(cc1C(=O)c1cccc(Br)c1)OCCO2)c1ccccc1F,0%,x,x,x,x,x
C#C[C@]1(O)CC[C@H]2[C@H]3[C@H](CC[C@@]21C)C1=C(CC(=O)CC1)C[C@@H]3C,-12%,x,x,x,x,x
Cc1ccc(C2CCN(C(=S)Nc3cccc(C)c3)C2)cc1 (stereo unspecified),-3%,-11%,0%,20*,34*,10%
COc1cc(NC(=O)Nc2nnc(N3CCCCCC3)s2)cc(OC)c1,-12%,x,x,x,x,x
CC1CCN(C(=O)CCNS(=O)(=O)c2ccccc2)CC1,-7%,3%,0%,22*,56*,2%
CC(C)c1ccc(OCCCCCN2CCOCC2)cc1,-1%,-2%,u,54*,116*,3%
CCN(CC)CCc1c[nH]c2ccccc12,2%[288 µM],x,x,x,x,x
O=C(CN1CCCC1=O)NC1CCCc2c1cnn2-c1cc(F)cc(F)c1 (stereo unspecified),2%,9%,0%,22*,26,7%
COc1cccc(OC)c1C(=O)Nc1ccc(C(=O)c2ccncc2)cc1,-1%,13%,x,x,x,x
Cc1ccc(S(=O)(=O)N2CCN(C(=O)c3ccc(N4CCCCC4)c([N+](=O)[O-])c3)CC2)cc1,3%,5%,6%,11,-8,-1%
CCN1CCN(C2=C(NS(=O)(=O)c3ccc(Br)cc3)C(=O)c3ccccc3C2=O)CC1,-10%,-21%,x,14,22,0%
Nc1nc(Nc2ccccc2)nc(N2CCCC2)c1[N+](=O)[O-],2%,-3%,-8%,39*,58*,6%
Cc1c(-c2ccc(Cl)cc2)c(=O)oc2c(CN3CCOCC3)c(O)ccc12,-10%,x,x,x,x,x
COc1ccc(-n2ncc(C(C)NS(=O)(=O)c3cc(F)ccc3C)c2C)cc1 (stereo unspecified),2%,7%,x,21*,-4,-2%
O=C(OCn1ncc(Cl)c(Cl)c1=O)c1cccc(C(F)(F)F)c1,8%,45µM*,2%,5,-18,0%
COC(=O)CN1C(=O)CSc2ccc(S(=O)(=O)Nc3ccccc3)cc21,-1%,x,x,x,x,x
O=C(OCC(=O)N1CCCc2ccccc21)c1cccnc1Cl,-2%,7%,2%,11,24,-6%
COc1cccc(-c2cc3nc4c(c(NCC(C)(C)CN(C)C)n3n2)CCCC4)c1,-1%,7%,-19%,-2,-10,0%
SMILES,Tb PYK inh,RE007 growth inh,FBPA Giardia inh,CHX counter,Shiga toxin inh,LmPK inh
CCOc1ccc(-c2cc(CCCC(=O)NCCc3cc(OC)c(OC)c(OC)c3)no2)cc1,5%,x,x,x,x,x
C1CCN2CC3CC(CN4CCCC[C@@H]34)C2C1 (stereo partly specified),x,x,3%,x,x,x
Cc1cccc(CNC(=O)Cn2nc(C)n3c(cc4cc(F)ccc43)c2=O)c1,-1%,x,x,x,x,x
CCN(CC(=O)Nc1ccc(NC(C)=O)cc1)C(=O)c1cc2ccccc2oc1=O,0%,-5%,x,x,x,x
Cc1nc2c(o1)C(=O)c1ccccc1C2=Nc1ccccc1,-2%,7.1µM*,x,x,x,x
COc1cccc(/C=N/Nc2nn3cnnc3c3ccccc23)c1O,3%,-1%,-18%,-1,0,1%
Nc1nc(SCc2ccc(Cl)cc2)ns1,0%,-12%,-14%,38*,68*,7%
Cc1nc2ccccc2nc1N/N=C/c1ccc(O)cc1,-5%,-3%,-15%,40*,53*,1%
COc1ccc(Cc2nnc(-c3cccc(C)c3)o2)cc1OC,-2%,-3%,-2%,21*,43*,2%
COC(=O)c1ccc(C(NC(=O)OCc2ccccc2)/C(I)=C/[C@@H](C)C(=O)NCC2CC2)cc1 (stereo partly specified),x,x,4%,x,x,x
COc1ccc(NC(=O)c2nc(S(=O)(=O)Cc3ccc(C)cc3)ncc2Cl)cc1,-3%,x,x,x,x,x
C[C@@H]1C(=O)O[C@H]2C[C@@]34[C@H]5C[C@@H](C(C)(C)C)[C@]36[C@H](OC(=O)[C@H]6O)O[C@]4(C(=O)O5)[C@]21O,x,x,2%,-4,-9,x
Cc1cc(C)n(-c2ccc(C(=O)Nc3ccc4c(c3)OCCO4)cc2)n1,7%,18%,-19%,45*,100*,-3%
Cc1cc(C)n(-c2nc(NCC(C)O)c3c4c(sc3n2)CCCC4)n1 (stereo unspecified),2%,10%,-11%,16*,32,10%
COC(=O)C(NS(=O)(=O)CCl)C(C)C (stereo unspecified),x,x,5%,-6,0,x
O=C(NCc1ccco1)C(c1ccccc1)N(Cc1ccccc1)C(=O)Cn1nnc2ccccc21 (stereo unspecified),-4%,8%,0%,18*,40,4%
CCOc1ccc2nc(NC(=O)/C=C/c3ccc4c(c3)OCO4)sc2c1,u,-4%,0%,-2,-11,0%
O=C(N/N=C/c1cc(Br)cs1)c1ccccc1[N+](=O)[O-],3%,-5%,-8%,1,-8,-5%
CCOc1ccc(C(=O)COc2ccc(NC(C)=O)cc2)cc1,-4%,1%,-1%,4,20,5%
COc1ccc(NC(=O)CCSc2nc(C)cs2)cc1,-4%,6%,-2%,32*,131*,1%
O=C(N/N=C(\Cc1ncc[nH]1)c1ccccc1)c1ccccc1,x,x,-4%,-2,-6,1%
CCN(CC)c1cc(-c2ccccc2)ncn1,4%,-2%,-21%,9,-1,2%
CCc1ccccc1NC(=O)C1COc2ccccc2O1 (stereo unspecified),-6%,12%,11%,7,x,13%
COC(=O)c1ccc(NC(=O)COC(=O)CSc2nc(C)cc(C)n2)cc1,-13%,1%,0%,2,-20,-2%
Cc1occc1C(=O)NNC(=S)NC(=O)COc1ccc(Cl)cc1Cl,-24%,2%,x,26*,42,-4%
O=C(CSc1nnnn1C1CCCC1)Nc1ccc2c(c1)OCO2,3%,7%,-5%,2,41,2%

# Assay outcomes: PubChem, National Center for Advancing Translational Sciences (NCATS)
